The values below come from PubChem BioAssay (NCATS).

Values joined by “and” are separate entries in the source; they are usually repeats but may differ in a detail not shown here. Identical values can stand only once. Records with an inconclusive call do not appear. More than one record can exist for a structure, and the calls need not agree. Active and inactive are the calls of the source. Calls come from the whole dose curve; as a rule, active = well fitted curve in the direction sought with a large enough effect; inconclusive = small, poorly fitted or top-dose-only effect, or another doubt; inactive = no such curve, though single readings can be large; an effect the other way counts as inactive or inconclusive.

Assay [1] relates to CRL-7250. The assay can be described thus: Cytotoxic Profiling of Annotated Libraries Using Quantitative High-Throughput Screening (AID 1296008). For max response: % is set by controls: 0 for no effect and ±100 for the full control effect. Note: nearly all actives have a fitted effect of over 60% in size. Note: potency is the fitted concentration of half-maximal effect. Conditions: Five cell lines viability, CellTiter-Glo ATP luminescence, 48-72 h; max response: stronger effect = lower value. The procedure, abridged: (§1)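 Cytotoxicity was measured as CellTiter-Glo ATP luminescence, read after 10 min at room temperature. Compound treatment of the cells lasted 48 or 72 hr at 37 degrees Celsius in a qHTS format.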

The subject of assay [2] is HEK293. The description is as above. Conditions: Five cell lines viability, CellTiter-Glo ATP luminescence, 48-72 h; max response: stronger effect = lower value. The procedure, abridged: as §1
For assay [3], the system named is HaCat. The description is as above. Conditions: Five cell lines viability, CellTiter-Glo ATP luminescence, 48-72 h; max response: stronger effect = lower value. The procedure, abridged: as §1
Assay [4] relates to KB-3-1. The description is as above. As to conditions: Five cell lines viability, CellTiter-Glo ATP luminescence, 48-72 h; max response: stronger effect = lower value. The procedure, abridged: as §1
Assay [5] deals with NIH3T3. The description is as above. Conditions: Five cell lines viability, CellTiter-Glo ATP luminescence, 48-72 h; max response: stronger effect = lower value. The procedure, abridged:
as §1

The subject of assay [6] is HACAT. The assay can be described thus: qHTS assay to identify novel small-molecules to repurpose for Merkel cell carcinoma treatment (AID 1296009). Note: nearly all actives have a fitted effect of over 60% in size. Note: potency is the fitted concentration of half-maximal effect. As to conditions: MCC and control cell lines, CellTiter-Glo viability, 72 h. The procedure, abridged:
(§2)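 After compound transfer in DMSO, plates were kept 72 hr at 37 degree celsius. Luminescent ATP signal from CellTiter-Glo served as viability measure, normalized against DMSO and no-cell controls.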

Assay [7] deals with HEK293T. The assay is described as above. Conditions: MCC and control cell lines, CellTiter-Glo viability, 72 h; at 44.8 µM (top of the series) unless noted. The procedure, abridged:
as §2

For assay [8], the system named is MCC-13. The description is as above. As to conditions: MCC and control cell lines, CellTiter-Glo viability, 72 h; series mostly up to 46 µM. The procedure, abridged: as §2
In assay [9] the test system is MCC-26. The assay is described as above. Conditions: MCC and control cell lines, CellTiter-Glo viability, 72 h; series mostly up to 46 µM. A digest of the protocol: as §2
For assay [10], the system named is MKL-1. Described as above. As to conditions: MCC and control cell lines, CellTiter-Glo viability, 72 h; series mostly up to 46 µM. The procedure, abridged: as §2
The test system of assay [11] is MKL-2. The description is as above. As to conditions: MCC and control cell lines, CellTiter-Glo viability, 72 h; series mostly up to 46 µM. The procedure, abridged:
as §2

For assay [12], the system named is UISO. Described as above. Conditions: MCC and control cell lines, CellTiter-Glo viability, 72 h; series mostly up to 46 µM. A digest of the protocol: as §2
Assay [13] relates to WaGa. The description is as above. Conditions: MCC and control cell lines, CellTiter-Glo viability, 72 h; series mostly up to 46 µM. The procedure, abridged:
as §2

Assay [14] deals with C33A. The assay can be described thus: Primary qHTS to identify gynecologic anti-cancer compounds using libraries of approved drugs and bioactive compounds (AID 1345084). Note: nearly all actives have a fitted effect of over 55% in size. Note: potency is the fitted concentration of half-maximal effect. Conditions: Gynecologic cancer cell panel viability, ATPlite luminescence, 48 h; series mostly up to 57.5 µM. The procedure, abridged: (§3)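 ATP-based viability (ATPlite), 1,000 cells/well, 16 h pre-incubation, 48 h compound at 37 C, 5% CO2, 15 min RT before read.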

For assay [15], the system named is CAOV3. Described as above. As to conditions: Gynecologic cancer cell panel viability, ATPlite luminescence, 48 h; series mostly up to 57.5 µM. The procedure, abridged:
as §3

Assay [16] relates to CASKI. The assay is described as above. Conditions: Gynecologic cancer cell panel viability, ATPlite luminescence, 48 h; series mostly up to 57.5 µM. The procedure, abridged:
as §3

Assay [17] deals with Es-2. Described as above. Conditions: Gynecologic cancer cell panel viability, ATPlite luminescence, 48 h; series mostly up to 57.5 µM. A digest of the protocol:
as §3

Assay [18] concerns W2. Briefly: qHTS profiling for inhibitors of Plasmodium falciparum proliferation (AID 504749).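 Note: 0% = DMSO vehicle and full inhibition = artemisinin control; nearly all actives have a fitted effect of over 60% in size.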 As to conditions: P. falciparum in erythrocytes, SYBR Green DNA, 72 h; series mostly up to 28.7 µM. A digest of the protocol:
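Three-day growth assay of blood-stage parasites in erythrocytes (0.3% parasitemia, 2.5% hematocrit) at 37 C, 5% CO2, quantified by SYBR Green DNA staining after overnight detergent lysis.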

Assay [19] relates to HeLa. Briefly: Primary qHTS to identify gynecologic anti-cancer compounds using libraries of approved drugs and bioactive compounds (AID 1345084). Note: nearly all actives have a fitted effect of over 55% in size. Note: potency is the fitted concentration of half-maximal effect. Conditions: Gynecologic cancer cell panel viability, ATPlite luminescence, 48 h; series mostly up to 57.5 µM. A digest of the protocol: as §3
Assay [20] deals with NIH3T3. The assay can be described thus: qHTS assay to identify novel small-molecules to repurpose for Merkel cell carcinoma treatment (AID 1296009). Note: nearly all actives have a fitted effect of over 60% in size. Note: potency is the fitted concentration of half-maximal effect. As to conditions: MCC and control cell lines, CellTiter-Glo viability, 72 h; at 44.8 µM (top of the series) unless noted. A digest of the protocol:
as §2

Setting [21] is: at 44.8 µM (top of the series) unless noted.

Turning to `CC(=O)CC(c1ccccc1)c1c(O)c2ccccc2oc1=O` (stereo unspecified), the max response was -2.79% (inactive) in [1]; -6.98% (inactive) in assay [3]; 7.33% (inactive) and -13.6% (inactive) and 2.81% (inactive) in [4]; -11.7% (inactive) and -5.84% (inactive) in assay [5]. The molecule was classed as inactive in [1], in assay [2], in assay [3], in [6] (setting [21]) and in [7]. Besides, the Potency result in assay [8], in [9], in [10], in [11], in [12] and in assay [13] was “inactive” throughout. The Potency result in assay [14], in assay [15], in assay [16] and in [17] was “inactive” each time.

Consider `CC(C)OC(=O)OCOP(=O)(CO[C@H](C)Cn1cnc2c(N)ncnc21)OCOC(=O)OC(C)C`, for which the max response in [1] is -6.19% (inactive); in assay [2] it was -4.37% (inactive); in assay [5] it was -4.05% (inactive) and -25.8% (inactive). The molecule was called inactive in [1], in assay [2], in assay [3], in assay [4], in assay [6] (setting [21]) and in [7]. Also, the Potency entry in assay [8], in assay [9], in assay [10], in [11], in assay [13] and in assay [14] was “inactive” throughout. The Potency result in assay [15], in assay [16] and in assay [17] was “inactive” each time.

For `CC(C)Cn1cnc2c(N)nc3ccccc3c21`, the Potency entry in assay [18], in [8], in assay [9], in assay [10], in [11] and in [12] was “inactive” throughout. Also, the Potency entry in assay [14], in [15], in assay [16], in [17] and in assay [19] was “inactive” each time. Also, the max response in assay [1] is -12.7% (inactive); in assay [2] it was -0.0078% (inactive); in assay [3], -15.1% (inactive) and -54.5% (inactive); in [4] it was -6.03% (inactive) and -18.1% (inactive); in assay [5], -4.24% (inactive) and -9.09% (inactive). Also, the call in [1] was inactive. Moreover, the Potency entry in assay [13] is “inactive and 20.9 µM (active)”.

Turning to `O=P(O)(O)C(O)(Cc1cccnc1)P(=O)(O)O`, the Potency entry in assay [18], in [8], in assay [9], in [10], in [11] and in assay [12] was “inactive” in each case. The Potency result in assay [13], in assay [14], in [15], in [16], in assay [17] and in assay [19] was “inactive” each time. In addition, the max response was -3.74% (inactive) and -13.5% (inactive) and 3.83% (inactive) in assay [1]; -18.6% (inactive) in [3]; 16.5% (inactive) and 4.21% (inactive) and 6.74% (inactive) in assay [4]; -4.1% (inactive) and 0.573% (inactive) in assay [5]. For the same molecule, the molecule was called inactive in [3], in [5], in [6] (at 4.96 µM (top of the series)), in assay [6] (at 44.8 µM (top of the series)), in assay [7] and in [20].

Regarding `CC(C)C[C@H](NC(=O)[C@H](CCc1ccccc1)NC(=O)CN1CCOCC1)C(=O)N[C@@H](Cc1ccccc1)C(=O)N[C@@H](CC(C)C)C(=O)[C@@]1(C)CO1`, the Potency in assay [1] was 211 nM (active) and 209 nM (active); in assay [2], 37.6 nM (active) and 23.5 nM (active); in assay [3], 332 nM (active); in assay [4] it was 1.84 µM (active) and 132 nM (active); in assay [5], 299 nM (active) and 235 nM (active); in [8], 84.1 nM (active) and 418 nM (active). The Potency in [10] was 5.3 nM (active) and 37.2 nM (active); in assay [11], 1.1 nM (active) and 14.8 nM (active); in [12], 18.8 nM (active) and 59 nM (active); in assay [13] it was 4.7 nM (active) and 29.6 nM (active); in [14], 316 nM (active); in assay [16] it was 316 nM (active). The Potency was 316 nM (active) in assay [17] and 794 nM (active) in assay [19].
